Most compounds without a hit are left out; they make up all but 5.8% or so of the library.
uPA generation – blocks generation of uPA at the cell surface; cell surface uPA generation assay, qHTS; Potency, µM (highest dose often 38.3 µM), inactives show at the top dose activity change, negative = inhibition, actives largely listed as inhibitors; hit rate 0.31% among 330,000; AID 540303; active means well fitted inhibition curve with a large enough effect; inconclusive means small, poorly fitted or top-dose-only effect; inactive means no such curve, though single readings can be large or run the other way; tested in mouse RAW 264.7 cells; further: potency means the concentration at half of the fitted maximal effect; on the % scale 0 is the no-effect control and ±100 the full control effect; nearly all actives have a fitted effect of over 55% in size
TRPV1 ag – human TRPV1 agonism. Q8NER1. TRPV1-expressing cells, Fluo-8 calcium influx, agonist mode. activation, % at 8.33 µM. hit rate 0.19% among 320,000; in the data active means activation above about 80%; inconclusive means between about 30% and that limit; further: 0% is about no effect
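Cells expressing TRPV1 were dye-loaded with Fluo-8 and read kinetically: 10 s baseline, 3 min after compound (agonist portion), then 2 min after EC20 capsaicin (allosteric enhancer portion). Calcium-bound dye fluorescence at 480/520 nm.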
TRPV1 PAM – potentiators of human vanilloid receptor 1 (TRPV1). TRPV1-expressing cells, Fluo-8 calcium influx, capsaicin EC20 potentiation. potentiation, % at 8.33 µM. hit rate 0.02% among 320,000. AID 540277; in the data active means potentiation above about 80%; inconclusive means between about 30% and that limit; further: 0% is about no effect
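Cells expressing TRPV1 were dye-loaded with Fluo-8 and read kinetically: 10 s baseline, 3 min after compound (agonist portion), then 2 min after EC20 capsaicin (allosteric enhancer portion). Calcium-bound dye fluorescence at 480/520 nm.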
RORg inh – inhibitors of mouse ROR gamma transcriptional activity. Potency, µM (highest dose often 53.6 µM), inactives show at the top dose activity change, negative = inhibition, hits mostly inhibitors. Drosophila S2 Gal4-RORgamma UAS-luciferase reporter, 20 h. P51450. AID 2551. hit rate 5.4% among 310,000; further: potency means the concentration at half of the fitted maximal effect; on the % scale 0 is the no-effect control and ±100 the full control effect; nearly all actives have a fitted effect of over 60% in size
Target sequence (P51450 whole entry, looked up, the tested form may be a part): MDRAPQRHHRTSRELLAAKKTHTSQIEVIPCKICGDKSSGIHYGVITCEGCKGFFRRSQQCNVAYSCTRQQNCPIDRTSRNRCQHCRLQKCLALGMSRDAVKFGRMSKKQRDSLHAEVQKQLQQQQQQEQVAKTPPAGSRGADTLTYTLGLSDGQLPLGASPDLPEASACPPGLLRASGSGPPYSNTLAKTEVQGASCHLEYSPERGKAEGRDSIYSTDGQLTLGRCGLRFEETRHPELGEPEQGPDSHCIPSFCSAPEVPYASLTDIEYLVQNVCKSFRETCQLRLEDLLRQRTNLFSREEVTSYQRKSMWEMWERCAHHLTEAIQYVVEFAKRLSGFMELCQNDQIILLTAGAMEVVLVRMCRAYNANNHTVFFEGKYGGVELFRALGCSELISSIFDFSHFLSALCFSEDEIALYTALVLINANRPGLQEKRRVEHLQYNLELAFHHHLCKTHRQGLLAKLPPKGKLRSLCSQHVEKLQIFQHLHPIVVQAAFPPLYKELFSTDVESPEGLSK
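Luciferase reporter read in Schneider cells carrying Gal4-RORγ (mouse) and UAS-Photinus luciferase; cells given compound 1 h before 700 uM copper sulfate induction, then incubated 20 h at ambient temperature.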
VP16 counter – counter-screen for ROR gamma inhibitors: Gal4-VP16 reporter | Drosophila S2 Gal4-VP16 UAS-luciferase, luminescence, 20 h | Potency, µM (top dose mostly 53.6 µM), inactives show at the top dose activity, negative = inhibition, hits mostly inhibitors | hit rate 3.5% among 310,000 | AID 2546;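 further: Gal4-VP16 expression switched on by copper sulfate through the metallothionein promoter; potency means the concentration at half of the fitted maximal effect; on the % scale 0 is the no-effect control and ±100 the full control effect; nearly all actives have a fitted effect of over 50% in size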
* hit, by the source's call; ? = inconclusive; . = no result given; [ ] = another dose, or the depositor's remark. Unless noted, the call rests on the fitted dose curve; in most records, active means well fitted curve in the direction sought with a large enough effect; inconclusive means small, poorly fitted or top-dose-only effect, or another doubt; inactive means no such curve, though single readings can be large; an effect the other way counts as inactive or inconclusive.

SMILES | uPA generation | TRPV1 ag | TRPV1 PAM | RORg inh | VP16 counter
Cc1ccc(OCc2n[nH]c(=S)n2-c2ccc(Cl)cc2)cc1 | -3.1% | 3.2 | 4.1 | -38.0%[1.91 µM] | 3.16µM*
O=C(CCCCCNc1nc(=S)[nH]c2ccccc12)NCCc1ccccc1 | 6.9% | 1.2 | 4.6 | ? | -9.6%
CCc1cc2ccc(OC)cc2nc1SCC(=O)NNC(=O)c1ccco1 | 1.3% | 1.4 | 8.2 | 17.8µM* | -1.0%
Cc1cc2c(NC(=O)Nc3ccc(C(C)(C)C)cc3)cccc2nn1 | -3.7% | 113.7* | -5.9 | 36.9% | -14.9%
CCOc1ccc(NS(=O)(=O)c2csc(C(N)=O)c2)cc1 | -1.8% | -5.3 | -9.4 | ? | -16.7%
C=C(C)c1cccc(C(C)(C)NC(=O)Nc2ccc(C(N)=O)cc2)c1 | -2.1% | ? | -6.3 | 2.8% | 7.8%
CCS(=O)(=O)N1CCC(C(=O)NC2CCCCCCC2)CC1 | -0.7% | 0.4 | -1.9 | 5.2% | -2.7%
COc1ccc(CCNC(=O)CNC(=O)c2ccccc2Br)cc1OC | -1.7% | 1.7 | 3.4 | -13.0% | 0.9%
COc1ccc(C(=O)OCC(=O)Nc2ccc3c(c2)OCO3)cc1S(=O)(=O)N1CCOCC1 | 2.2% | -3.7 | -2.1 | . | .
COc1ccc(-c2cc(-c3ccccc3O)[nH]n2)cc1 | -8.6% | -0.6 | 16.1 | 6.31µM* | 15.8µM*
CCOc1cccc(-c2nnc3sc(C4CCCCC4)nn23)c1 | 0.7% | ? | -12.1 | 20µM* | ?
Cc1ccccc1OC[C@H](O)CO | . | . | . | 16.6%[16.9 µM] | -9.7%[17 µM]
O=C1NC(=S)N/C1=C\c1cccc([N+](=O)[O-])c1 | 1.6% | 2.1 | -0.1 | 13.0% | 13.1%
O=C(CC1C(=O)NCCN1Cc1ccc(-c2ccccc2)cc1)NCCOc1cccnc1 (configuration not stated) | -8.5% | 1.4 | -2.0 | 2.8% | 20µM*
C=CCN1C(=O)N/C(=C/c2ccc(C)o2)C1=O | ? | -2.0 | 4.4 | 5.62µM* | 5.01µM*
S=C(NC1CCCCC1)N1CCOCCOCCN(C(=S)NC2CCCCC2)CCOCC1 | 7.4% | 16.4 | 19.5 | 11.2µM* | ?
Cc1oc(-c2ccc3c(c2)OCCO3)cc1C(=O)O | -7.1% | -1.6 | -28.3 | 0.891µM* | 1.41µM*
Cc1cccc(C(=O)NC(=S)NNC(=O)COc2ccc(Cl)cc2)c1 | 0.6% | -0.4 | 2.9 | 3.98µM* | ?
Oc1ccc(/C=N/n2c(COc3ccccc3)n[nH]c2=S)cc1O | -4.6% | 2.5 | -1.7 | -27.6% | -4.1%
Cc1ccc(NN2C(=O)C=C(c3ccccc3)C2=O)cc1 | -13.3% | ? | -5.7 | 3.55µM* | 5.01µM*
Cc1ccc2c(Cl)cc(Cl)c(OCC(=O)NC(C)(C)C)c2n1 | -10.0% | 24.4 | -21.7 | 7.08µM* | ?
N#Cc1ccccc1OCCN1C(=O)c2ccccc2C1=O | -1.3% | -1.7 | 3.4 | ? | -1.1%
CC(C)Cn1c(-c2ccc(F)cc2)n[nH]c1=S | 1.1% | -4.9 | 4.9 | 7.08µM* | 10µM*
O=C(CCN1C(=O)c2ccc([N+](=O)[O-])cc2C1=O)Nc1ccccc1C(=O)O | -2.7% | 2.0 | 8.2 | 3.5% | -3.8%
Cc1ccc(C=Nc2ccccc2C(N)=O)o1 | -5.7% | -4.1 | 0.8 | ? | 20µM*
SMILES | uPA generation | TRPV1 ag | TRPV1 PAM | RORg inh | VP16 counter
Cc1ccc(C)c(Cn2c(O)c(N=NC(=S)Nc3ccccc3F)c3ccccc32)c1 | -4.0% | -3.8 | 6.7 | -42.1% | ?
Cc1ccccc1N/N=C/c1c(C)nc2ccccn12 | 6.8% | 21.8 | -3.4 | 10µM* | -5.9%
Cc1ccc(C(=O)CC(=O)c2ccccc2C)c(O)c1 | -14.8% | 4.3 | -0.6 | 3.55µM* | 5.62µM*
Cc1ccc(C)c(C(C)NC(=S)NCc2ccc(F)cc2)c1 (configuration not stated) | -5.8% | -8.7 | 20.1 | 5.01µM* | 1.41µM*
O=C(Nc1ccc(N2CCN(C(=O)c3ccccc3)CC2)cc1)c1cccs1 | -5.8% | 3.8 | 2.0 | ? | -15.3%
COC(=O)c1c(-c2ccc(C)cc2)csc1NC(=S)NC(=O)c1ccc(F)cc1 | 6.5% | 2.1 | 4.6 | 2.51µM* | 5.01µM*
CCCSc1ccc2nc(-c3ccccc3)cn2c1 | -9.6% | ? | -6.3 | 2.24µM* | 6.31µM*
C=CCNC(=S)Nc1ccc(F)cc1F | -9.4% | 2.0 | -13.8 | -40.1% | -1.8%
C/C(CC(=O)Nc1ccc(Cl)c(C(F)(F)F)c1)=N\NC(N)=S | -8.8% | 14.7 | -13.8 | 11.2µM* | ?
CCCCn1c(=O)c(CCC(=O)OCC(=O)NC(=O)NCCOC)nc2ccccc21 | -0.9% | -3.5 | 1.9 | 1.7% | 0.6%
COC(=O)NC(/C(C(=O)OC)=C(\C)NCc1ccccc1)c1ccccc1 (configuration not stated) | . | . | . | 7.8%[10 µM] | -5.8%[10 µM]
CCn1c(-c2cccc(Cl)c2)n[nH]c1=S | -2.4% | 0.6 | 1.5 | 6.31µM* | 11.2µM*
CCC(=O)c1ccc(OCC(=O)OCC(=O)c2cc(C)n(C)c2C)cc1 | 10.4% | -0.7 | -1.3 | 0.891µM* | 1.26µM*
C/C(CCN1CCCCc2nc(C)c(C)cc21)=N\OC[C@@H](C)[C@H](OCc1ccccc1)C(C)C | . | . | . | 15.1%[10 µM] | 6.5%[10 µM]
CC1(C)ON(C2CCCCC2)[C@H]2c3nc4ccccc4n3C[C@H]21 | 11.2% | 12.7 | 19.5 | 14.1µM* | -0.9%
Cc1cccc(NC(=S)N2CCN(c3ccccn3)CC2)c1 | -4.9% | -0.5 | ? | ? | ?
CO[C@H]1COC(=O)C/C=C\[C@H](C)[C@@H](OC)COC(=O)C/C=C\[C@@H]1C | . | . | . | -14.4%[10 µM] | -15.1%[10 µM]
N#CC1=C(N)Oc2cc(N)ccc2C1c1ccccc1F (configuration not stated) | -9.7% | 3.5 | -22.5 | -34.1% | 11.8%
Cc1ccc(-c2cc(-c3ccccc3)[nH]c(=S)c2C#N)cc1 | 2.0% | 2.3 | 1.8 | ? | ?
Cc1ccc(NC(=O)COC(=O)CC2CCCC2)cc1Cl | . | ? | -7.4 | 6.1% | -18.8%
CC(C)Cc1ccc(C(C)C(=O)Nc2nccs2)cc1 (configuration not stated) | 11.3% | 0.6 | 4.3 | 12.6µM* | ?
O=C1CS/C(=N/N=C/c2ccncc2)N1 | 5.5% | -1.2 | 2.2 | -8.9% | 2.8%
COc1ccc(C(=O)CSc2n[nH]c(C)n2)cc1[N+](=O)[O-] | -1.6% | 5.0 | -5.0 | ? | ?
CC12CCC(C(=O)N(CSC(=S)N/N=C\c3ccccc3Cl)C1=O)C2(C)C (configuration not stated) | -3.9% | 0.8 | ? | ? | -0.1%
CCn1c(SC(C)C(=O)Nc2ccc3c(c2)OCCO3)nnc1C1CC1 (configuration not stated) | -24.8% | 1.4 | -5.0 | . | .
CCOc1c2c(nc3ccc(Cl)cc13)CCC2 | . | 19.6 | -7.6 | 11.2µM* | -24.5%
O=C(N/N=C/c1ccc(C(F)(F)F)cc1)c1ccc(O)cc1 | -11.3% | ? | 12.0 | 1.78µM* | 4.47µM*

From PubChem
